Here are results for 107 compounds from ChEMBL document CHEMBL4513216, “Probing the Open Global Health Chemical Diversity Library for Multistage-Active Starting Points for Next-Generation Antimalarials” (ACS Infect Dis, 2020).

Each structure is given as a SMILES string. Among all 69,000 compounds or so, about 8,600 (12%) showed an effect of 50% or more. This is one part of a sample in which strong results are shown more often than they occur.

The test system of the test is Plasmodium berghei. Description: Screen against P. berghei liver stage (PbLuc), transformed with Luciferase, at 10uM. The class given is functional, HepG2. The note with it: tested at 10 uM.
On to `Fc1cnc(N2CCC3(CC2)CN(Cc2ccccn2)CCO3)nc1`, for which the INHIBITION turned out to be -3.51%. The value for `Cc1cc(C)n(CC2CN(CCOc3ccccc3C#N)CCO2)n1` (configuration not stated) was -10.6%; that for `COc1ccc(CNCc2cn(C)nc2C)cc1` was 24.8%. For `NC(=O)NC(CC(=O)NCCc1ccc(F)cc1)c1ccccc1` (configuration not stated) the value was 53.8%; for `CCn1c(C2CCCNC2)nn(CCn2cncn2)c1=O` (configuration not stated), -7.13%. With `Cc1cc(C)nc(C2CCN(C(=O)CO)CC2)n1`, the INHIBITION is given as 26.65%. For `O=C(c1ccc2nccn2c1)N1CCCC1c1noc(C2CC2)n1` (configuration not stated) the value was 52.3%; for `CC(C)(C)CC(=O)NCCCn1cncn1`, 40.6%. For `CN(C)C(=O)N1CCOCC2(CCN(c3ncccn3)C2)C1` (configuration not stated) the value was -5.29%; for `CC1CCN(CCNC(=O)C2CCN(C(=O)C3CC3)CC2)CC1`, -8.23%; for `CNC(=O)N1CC[C@@H]2CN(Cc3cccnc3)S(=O)(=O)[C@@H]2CC1`, 22.2%. For the compound `Cn1ncc(C(=O)N2CCN(CCS(C)(=O)=O)CC2)c1Cl`, the INHIBITION is 30.95%.

Consider `CCOc1ccccc1CNC(=O)N(CC)C(C)c1cccnc1` (configuration not stated), for which the INHIBITION is recorded as -1.25%. For `CCOC1Sc2nnc(C)n2N=C1c1ccc(Br)cc1` (configuration not stated) the value was 18.2%; for `CCOC(=O)[C@]12CCCN(Cc3cccs3)C[C@H]1CN(C(C)C)C2`, 64.3%; for `Cc1ccc(S(=O)(=O)Nc2cnn(C3CCOCC3)c2)cc1C`, -52.5%. The value for `Fc1ccc(-c2nc(CN3CCCC3Cn3cncn3)co2)cc1` (configuration not stated) was 4.71%. The value for `CN(C)CC1(O)CCCN(C(=O)Cc2ccc(Cl)c(Cl)c2)C1` (configuration not stated) was 52.2%; that for `COc1ccc(CN(Cc2cc(C)no2)C2CC2)cc1` was 92.2%; that for `O=C([C@H]1CCCO1)N1CCN(Cc2cccnc2)c2ncccc2C1` was 15.4%.

Turning to `O=C(NCc1ccco1)N1CCC(n2ccc(C(F)(F)F)n2)CC1`, the INHIBITION is 57.7%.

Take `CCCN1C(=O)CC(N2CCN(c3ccc(F)cc3)CC2)C1=O` (configuration not stated): the INHIBITION is reported as -34.7%. The value for `CC(C)CN1C(=O)CO[C@@H]2CN(C(=O)N3CCOCC3)C[C@H]21` was 29%. The value for `CNC(=O)[C@@H](C1CCCCC1)N1CCC[C@H]1C(=O)NCCN1CCCC1` was 0.112%; that for `CC(C)CN1C(=O)CO[C@@H]2CN(C(=O)CC(F)(F)F)C[C@H]21` was 54.1%. For `CN(C)C(=O)N1CCC2(CC1)CN(CC1CC1)CC21CCNC1=O` (configuration not stated) the value was -63.9%.

As for `N#CCSCCCN1CCN(C(=O)C2CCCC2)CC1`, the INHIBITION is 50.7%. The value for `CS(=O)(=O)C1CCN(S(=O)(=O)c2ccc(F)c(F)c2)C1` (configuration not stated) was 21.2%; that for `COc1ccc(CN(Cc2nc(C)no2)C2CCCCC2)cc1OC` was 14.4%.

As for `CC(C)CN1C(=O)CO[C@@H]2CN(C(=O)N(C)C)C[C@H]21`, the INHIBITION is recorded as 29%. With `Clc1cnccc1N1CCC(OC2CCOCC2)CC1`, the INHIBITION was 48.5%.

Consider `CCc1nc(CN(C)C2CCN(CCOc3ccccc3)C2)no1` (configuration not stated), for which the INHIBITION is recorded as -0.219%. The value for `CC(C)(C)c1nc(CC(=O)Nc2cnccc2O)cs1` was 52.5%; that for `O=C1CC(NCc2ccncc2)CN1CCc1cccc(Cl)c1` (configuration not stated) was 44.8%; that for `COc1ccc(F)cc1-c1ccccc1CC1CNCCNC1=O` (configuration not stated) was 23.595%.

On to `Cc1nn(C)cc1-c1ccnc(N(C)Cc2ccoc2)n1`, for which the INHIBITION was determined as 51.8%. The value for `COc1cc(F)ccc1CC(=O)N1CC[C@H]2C(=O)NCCO[C@H]2C1` was 52.1%; that for `COCCn1ccc2c(C(=O)Nc3nc4c(s3)CCC4)cccc21` was 79.2%. The value for `CC(C)(O)CCc1ccc(C(=O)N2CCN(CCS(C)(=O)=O)CC2)cc1` was 16.8%. `CN(C)C(=O)CN1CCC2(CCN(S(=O)(=O)C3CC3)CC2)C1=O`: the INHIBITION is reported as 32.1%. For `c1ccc(-c2noc3c2CN(CC2CC2)CC3)cc1` the value was 2.3%; for `Fc1ccccc1-c1noc2c1CN(CC1CC1)CC2`, 55.4%; for `CSCC(=O)N1C[C@@H]2CC[C@H]1CN(C1Cc3ccccc3C1)C2`, -69.3%. The value for `Cc1nn(C)c(N(C)C)c1CNC1CCOc2c(Cl)cccc21` (configuration not stated) was -17.7%; that for `O=C(C1CC=CC1)N1CCC2(CCN(Cc3ccccn3)C2=O)C1` (configuration not stated) was 17.5%. The value for `COC(C)c1cccc(NCc2cccs2)c1` (configuration not stated) was 50.1%; that for `Cc1cnn(C2CN(CCOc3ccc(C#N)cc3)C2)c1` was -26.1%. As for `CCCS(=O)(=O)N1CCCC(c2nc(-c3ccccc3)c[nH]2)C1` (configuration not stated), the INHIBITION is on record as 44.4%.

Turning to `CC(C)CN1C(=O)CO[C@@H]2CN(C(=O)NC(C)C)C[C@H]21`, the INHIBITION is 70.4%. Turning to `COCCN1CCCC12CCN(Cc1cncn1C)CC2`, the INHIBITION was determined as 49.1%. The value for `O=C(C1CCOC1)N1CCN(CCn2cccn2)c2ncccc2C1` (configuration not stated) was 11.3%. The value for `O=C(NCCNC(=O)C1Cc2cc(F)ccc2O1)C1CCCCC1` (configuration not stated) was -0.529%.

For `O=C(NCc1ccon1)N1CCC(n2ccc(C(F)(F)F)n2)CC1`, the INHIBITION is recorded as 1.2%. The value for `COc1ccnc(N2CCN(C(=O)c3csc(C)n3)CC2)n1` was -12.6%; that for `CC(C)(O)CCc1cccc(C(=O)N2Cc3cnn(CCO)c3C2)c1` was 14%; that for `CC(C)N1CCC2(CCNCC2)C1=O` was -25.8%. The value for `CC(NCC1(N(C)C)CCOCC1)c1ccc(Cl)cc1` (configuration not stated) was -2.025%; that for `O=C(O)c1cnc(N2CCC(O)CC2)nc1COc1cccc(F)c1` was 6.67%; that for `NC(=O)C(c1ccc(F)cc1)N1CCN(CCO)CC1` (configuration not stated) was 56.9%. As to `CCS(=O)(=O)CC(=O)N1CCCC1c1noc(C2CC2)n1` (configuration not stated), the INHIBITION was found to be 13.9%. Consider `Cn1c(C(=O)NC2CCCC2)nc2c1CCN(Cc1ccccc1)C2`, for which the INHIBITION is given as -18.5%. The value for `Cc1nc(-c2ccc(Cl)s2)sc1C(=O)NC(C)(C)C(N)=O` was -39.95%. For `O=C(Nc1cnn(Cc2ccc(Cl)cc2)c1)N1CCCC1CO` (configuration not stated), the INHIBITION is given as -31.1%. With `CC(C)c1cc(C(=O)N2CCCC(c3cc(=O)nc4n3CCC4)C2)no1` (configuration not stated), the INHIBITION was 18.4%. Regarding `COc1ccc(CN2CCN(C(C)=O)CC3(CC(=O)N(C)C3)C2)cc1` (configuration not stated), the INHIBITION is given as -7.6%.

In the case of `Cc1nn(C)cc1-c1ccnc(N(C)Cc2ccc(F)cc2)n1`, the INHIBITION is on record as 30.1%. For `CC(C)(C)c1cccc(OCC(=O)NS(=O)(=O)c2cccnc2)c1` the value was 0.1%; for `CCCN1CCCC1c1nc(Cc2ccc(F)cc2)no1` (configuration not stated), 23.5%. For `COCCn1cncc1Cn1ncc2ccccc2c1=O` the value was 13%; for `COc1c(C2CCCN2C(=O)c2cccnc2N(C)C)c(C)nn1C` (configuration not stated), 23.4%.

Take `Fc1ccc([C@@H]2COC[C@H]2NCc2cccc(F)c2)cc1`: the INHIBITION is given as 20.2%. For `CC(C)(C)c1nc(CC(=O)NCCC(=O)Nc2ccncc2)cs1` the value was 45.4%; for `O=C(NC1CCN(CC2CC2)C1)c1ccc(C(=O)c2cc[nH]c2)cc1` (configuration not stated), 10.6%. For `O=C(c1cc(F)ccc1O)N1CCN(C2CCOCC2)CC1` the value was 3.84%; for `CN1CCc2c(C#N)c(NCCCO)n3cnnc3c2C1`, 32.5%. For `O=C1N(C2CCOCC2)CCCC12CCN(c1ncccc1Cl)C2` (configuration not stated) the value was 12%; for `CNC(=O)CN1CCC(OCc2ccc(Cl)c(Cl)c2)CC1`, 65.6%; for `NC(=O)CN1CCC(OCc2ccc(Cl)c(Cl)c2)CC1`, 33.1%. In the case of `O=C(NCc1ccco1)[C@H]1CC[C@@H]2[C@@H](CCN2Cc2nccs2)O1`, the INHIBITION is -30.1%. The value for `CC[C@H](C)[C@H](NC(=O)c1ccccc1-n1cnnn1)C(=O)OC` was -14.2%. Consider `Cn1ncc2c1C(COCC1CC1)N(C(=O)c1ccncn1)CC2` (configuration not stated), for which the INHIBITION came to 47.4%. As for `CN(C)C(C(=O)N1CCC(c2ncc[nH]2)CC1)c1ccc2c(c1)OCO2` (configuration not stated), the INHIBITION is recorded as 14.3%. For `COCCOc1ccccc1C(=O)NCCN(C)C(C)C` the value was 4.52%; for `Cc1nccc(C2CCCCN2Cc2ccccc2)n1` (configuration not stated), 20.8%; for `CCc1nc(CN2CCN(C(=O)Cc3c(C)noc3C)CC2)cs1`, 50.4%.

With `Cc1noc(C)c1CCC(=O)N1CCCN(C)CC1`, the INHIBITION amounted to 1.7%. For `Fc1ccccc1Cc1noc(CN2CCC(N3CCSCC3)CC2)n1` the value was 75.2%; for `CN(Cc1cccnc1)[C@@H]1CN(Cc2ccccn2)[C@@H]2CCCO[C@H]12`, 30.3%. On to `CCc1cc(CN(C)C(=O)c2cnon2)on1`, for which the INHIBITION is -40.6%. The value for `CCOC(=O)[C@]12CCCN(Cc3cccs3)C[C@H]1CN(C(C)=O)C2` was 51.4%; that for `Cc1cnn(CC2CCCN2Cc2coc(-c3ccccc3)n2)c1` (configuration not stated) was -14.2%; that for `COCC(=O)N1CCC(=O)N(C2CCCC2)Cc2cc(F)ccc21` was -13.3%. For `CCNC(=O)NC(=O)CNC(C)(C)c1ccc2c(c1)OCO2` the value was -12.2%; for `Cc1cnn(CC2CCCN2Cc2coc(-c3cccc(F)c3)n2)c1` (configuration not stated), 80.8%; for `O=C(NCC1COCc2c(-c3ccncc3)nnn2C1)[C@H]1CCCO1` (some centres not stated), -34.6%. For `CCOC(=O)[C@]12CCCN(Cc3nccs3)C[C@H]1CN(CC(C)C)C2` the value was -13%. `Cc1ncsc1C(=O)NCCNC(=O)Cc1cccc(F)c1`: the INHIBITION is reported as -89.6%. As for `Cc1ncc(CNC2CC(=O)N(CCc3ccc(F)cc3)C2)n1C` (configuration not stated), the INHIBITION came out at 14.5%. As for `Cc1ccccc1OCC(=O)NCC(c1ccc(N(C)C)cc1)N(C)C` (configuration not stated), the INHIBITION is on record as 27.5%. Regarding `CN1CCc2c(C#N)c(NCCN3CCOCC3)n3cnnc3c2C1`, the INHIBITION came out at 35%. The value for `Cc1ccc(-c2csc(N)c2C#N)c(C)c1` was 40.9%; that for `COC1CCCOC12CCN(C(=O)NCc1ccco1)CC2` (configuration not stated) was 4.52%. The value for `CC(C)NC(=O)C1CCN(c2snc3ccccc23)CC1` was -15.5%; that for `CN1CCc2c(C#N)c(NCc3ccccc3)n3cnnc3c2C1` was 24.2%; that for `O=C(O)[C@@H]1CN(C(=O)CCCc2ccc(F)cc2)C[C@H]1C1CC1` was -14.2%. For `CN(C)C1(CNC(=O)Cc2ccc(F)cc2)CCOCC1`, the INHIBITION is on record as -21.8%. As for `OCC1(Cc2ccccc2F)CCCN(c2ccc3ccccc3n2)C1` (configuration not stated), the INHIBITION was 89.9%.
